Laboratory results taken from ChEMBL document CHEMBL4513141, “CO-ADD screening of NIH (USA) - Clinical Collection” (2021).
Results with a measured potency or affinity are listed apart.

What was measured:
Klebsiella pneumoniae = conditions: Concentration 20 uM; ASSAY_TEST Inhibition of Bacterial Growth; detection method Absorption (OD600); MEDIA CAMHB; plate type 384well; NBS; CORNING #3640; time 18 hr
Candida albicans = conditions: 20 µM
Cryptococcus neoformans = conditions: Concentration 20 uM; ASSAY_TEST Inhibition of Fungal Growth; detection method Resazurin; Absorption (OD600-OD570); plate type 384well; NBS; CORNING #3640

SMILES	Inhibition (Klebsiella pneumoniae)	Inhibition (Candida albicans)	Inhibition (Cryptococcus neoformans)
CC(C)(C)NCC(O)c1cc(O)cc(O)c1.O=S(=O)(O)O (stereo not drawn)	12.1%	2.97%	-9.43%
CC(=O)CC(c1ccccc1)c1c([O-])c2ccccc2oc1=O.[Na+] (stereo not drawn) [WARFARIN SODIUM]	4.09%	3.09%	0.59%
CCN(C(C)=O)c1cccc(-c2ccnc3c(C#N)cnn23)c1 [ZALEPLON]	6.53%	-0.36%	-1.32%
CC(C(=O)O)c1ccc(-c2ccccc2)c(F)c1 (stereo not drawn) [FLURBIPROFEN]	4.59%	8.89%	-3.5%
CN1C(=O)CN=C(c2ccccc2)c2cc(Cl)ccc21 [DIAZEPAM]	10.3%	2.62%	-1.5%
CN[C@@H]1C[C@@H](c2ccc(Cl)c(Cl)c2)c2ccccc21.Cl [INDATRALINE HYDROCHLORIDE]	-0.11%	2.5%	-6.06%
C[C@]12CCC(=O)C=C1CC[C@@H]1[C@@H]2CC[C@@]2(C)[C@H]1CC[C@]2(C)O [METHYLTESTOSTERONE]	12.33%	4.22%	0%
COc1ccc(CCN)cc1OC	8.69%	2.72%	-1.54%
Cl.c1ccc2c(CC3=NCCN3)cccc2c1 [NAPHAZOLINE HYDROCHLORIDE]	13.63%	3.38%	-4.12%
Cc1ccnc2c1NC(=O)c1cccnc1N2C1CC1 [NEVIRAPINE]	10.08%	2.39%	-2.57%
CCOC(=O)c1cncn1[C@H](C)c1ccccc1 [ETOMIDATE]	12.64%	0.03%	0.21%
CN(C)CCc1c[nH]c2ccc(Cn3cncn3)cc12.O=C(O)c1ccccc1 [RIZATRIPTAN BENZOATE]	7.74%	5.06%	-5.39%
CN1CCN2c3ncccc3Cc3ccccc3C2C1 (stereo not drawn) [MIRTAZAPINE]	5.61%	4.27%	3.57%
Cl.Oc1ccc2c3c1OC1C(O)CC[C@@]4(O)[C@@H](C2)N(CC2CCC2)CC[C@]314 (stereo partly drawn)	8.11%	2.98%	-7.08%
Br.Br.CN1CC[C@]2(c3cccc(O)c3)Cc3nc4ccccc4cc3C[C@H]2C1.O	12.17%	0.66%	2.37%
Cc1nnc2n1-c1ccc(Cl)cc1C(c1ccccc1)=NC2 [ALPRAZOLAM]	8.67%	1.98%	-4.87%
CC(=O)[C@H]1CC[C@H]2[C@@H]3CCC4=CC(=O)CC[C@]4(C)[C@H]3CC[C@]12C [PROGESTERONE]	23.48%	11.4%	-1.48%
Nc1nc2ccc(Cl)cc2c2nc(-c3ccco3)nn12 [CGS-15943]	10.58%	6.09%	-14.37%

SMILES	Inhibition (Klebsiella pneumoniae)	Inhibition (Candida albicans)	Inhibition (Cryptococcus neoformans)
Cl.O.Oc1cc2c(cc1O)[C@H]1c3ccccc3CN[C@@H]1CC2	11.23%	1.34%	-4.18%
CN1[C@@H]2CC[C@H]1C[C@@H](OC(=O)c1c[nH]c3ccccc13)C2.Cl	15.9%	3.12%	-7.07%
Cl.Cl.OCCN1CCN(CCCN2c3ccccc3Sc3ccc(C(F)(F)F)cc32)CC1 [FLUPHENAZINE HYDROCHLORIDE]	7.98%	1.45%	-8.76%
C#C[C@]1(O)CC[C@H]2[C@@H]3CCC4=CC(=O)CC[C@@H]4[C@H]3CC[C@@]21C [NORETHINDRONE]	6.67%	4.82%	0.28%
Br.CN1[C@@H]2CC(OC(=O)[C@H](CO)c3ccccc3)C[C@H]1[C@@H]1O[C@@H]12.O.O.O (stereo partly drawn)	13.1%	2.39%	-4.17%
CN1CC[C@@]23CCCC[C@@H]2[C@@H]1Cc1ccc(O)cc13.O=C(O)C(O)C(O)C(=O)O	17.43%	2.27%	-5.99%
c1cncc([C@@H]2CCCN2)c1 [NORNICOTINE]	9.44%	3.55%	-7.65%
C[N+]1(C)CCCC(OC(=O)C(O)(c2ccccc2)c2ccccc2)C1.[Br-] (stereo not drawn) [MEPENZOLATE BROMIDE]	9.6%	4.42%	-1.1%
C[N+]1(C)CCN(c2ccccc2)CC1.[I-] [DIMETHYLPHENYLPIPERAZINIUM IODIDE]	19.04%	2.58%	-7.47%
Cc1cc(NS(=O)(=O)c2ccc(N)cc2)no1 [SULFAMETHOXAZOLE]	4.09%	6.42%	2.83%
CC(C)NCC(O)c1ccc(O)c(O)c1.Cl (stereo not drawn) [ISOPROTERENOL HYDROCHLORIDE]	6.57%	2.42%	0.22%
C[C@]12CC(C=O)=C(O)C[C@@H]1CC[C@@H]1[C@@H]2CC[C@@]2(C)[C@H]1CC[C@]2(C)O	6.07%	6.85%	3.15%
Nc1nc(F)nc2c1ncn2[C@@H]1O[C@H](CO)[C@@H](O)[C@@H]1O [FLUDARABINE]	6.42%	0.49%	-5.72%
CC(NC(C)(C)C)C(=O)c1cccc(Cl)c1.Cl (stereo not drawn) [BUPROPION HYDROCHLORIDE]	2.52%	4.99%	3.12%
CN1C(=O)COc2c(C(=O)NC3CN4CCC3CC4)cc(Cl)cc21.Cl (stereo not drawn)	10.75%	2.68%	-3.23%
CS(=O)(=O)Nc1ccc(Cc2noc(-c3ccc4[nH]cc(CCN)c4c3)n2)cc1.O.O	11.61%	2.75%	-39.59%
CNCC(O)c1ccc(O)cc1 (stereo not drawn) [OXEDRINE]	-0.12%	5.72%	1.4%
CC(C)[C@]12O[C@H]1[C@@H]1O[C@]13[C@]1(O[C@H]1C[C@H]1C4=C(CC[C@@]13C)C(=O)OC4)[C@@H]2O [TRIPTOLIDE]	7.24%	1.65%	-8.43%
